Assay results published in PubChem BioAssay AID623992 (NMMLSC, 2012).
Measured potencies and affinities stand elsewhere. Activity calls are given as the source filed them.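 Rule for the calls: active = compounds whose fitted half-maximal effective concentration for blocking dye efflux is below 100 µM; inactive = the rest.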

target: Benomyl/methotrexate resistance protein (Candida albicans) (UniProt P28873); test: Candida albicans Mdr1 pump blockade titration – singleplex, Cherry Pick2 set, dose response (AID 623992); settings: S. cerevisiae AD/CaMDR1, Nile Red efflux, flow cytometry; series mostly up to 100 µM; efflux inhibition response: at the top concentration
Sequence (P28873 whole entry, looked up): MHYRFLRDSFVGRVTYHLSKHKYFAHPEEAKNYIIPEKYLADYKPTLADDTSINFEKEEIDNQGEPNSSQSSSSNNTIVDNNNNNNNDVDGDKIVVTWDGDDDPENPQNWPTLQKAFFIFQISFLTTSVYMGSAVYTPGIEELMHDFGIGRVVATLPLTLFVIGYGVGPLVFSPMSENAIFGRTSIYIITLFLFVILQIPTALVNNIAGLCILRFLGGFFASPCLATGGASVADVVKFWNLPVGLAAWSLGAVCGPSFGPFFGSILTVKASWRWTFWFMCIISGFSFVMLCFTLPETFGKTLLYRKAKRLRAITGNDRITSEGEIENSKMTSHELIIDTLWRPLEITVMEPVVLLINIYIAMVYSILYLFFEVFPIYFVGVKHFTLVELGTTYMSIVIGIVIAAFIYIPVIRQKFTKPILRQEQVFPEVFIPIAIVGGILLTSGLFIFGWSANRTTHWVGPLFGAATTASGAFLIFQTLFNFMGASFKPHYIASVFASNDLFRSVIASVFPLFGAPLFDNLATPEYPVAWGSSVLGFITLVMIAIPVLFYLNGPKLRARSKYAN

Efflux inhibition response, inactive:
NC1=NC[C@H](Cc2ccc(O)cc2)N1CCc1cc(C(F)(F)F)cc(C(F)(F)F)c1 -0.65%
O=C(C1CCC(CNc2nc(=S)[nH]c3ccccc23)CC1)N1CCN(c2ccc(F)cc2)CC1 (stereo not given) -1.48%
O=C(C[n+]1cc(-c2ccc(Cl)cc2)n2c1CCC2)N1c2ccccc2Sc2ccccc21 -1.78%
CCO[C@@H]1OC(C(=O)Nc2ccccc2)=C[C@H](c2ccccc2)[C@H]1CCCO -1.21%
COc1ccc(-c2c[n+](CC(=O)N3c4ccccc4Sc4ccccc43)c3n2CCC3)cc1 -2.26%
Cc1ccc(C2CC(c3ccccc3)=NN2c2ccc(S(N)(=O)=O)cc2)cc1 (stereo not given) -2.43%
COc1ccc([C@H]2CC(=O)C=C(c3ccnc4ccc(Cl)cc34)C2)cc1 126%
COc1cc(OC)c2ccc(=O)oc2c1C(CCN1CCCC1)c1ccc(N(C)C)cc1 (stereo not given) -0.52%
COc1ccc(CNC(=O)C(C#N)c2nc3ccccc3nc2N2CCCC2)cc1 (stereo not given) -1.31%
NS(=O)(=O)c1ccc(N2N=C(c3ccccc3)CC2c2ccc(Br)cc2)cc1 (stereo not given) -2.11%
C[C@H](CO)N1C[C@H](C)[C@@H](CN(C)S(=O)(=O)c2ccccc2)Oc2c(NC(=O)Nc3ccccc3)cccc2C1=O 51.3%
COc1cccc(N2CCN(C(=O)C3CCCN(c4ncnc5c4nc4n5CCCCC4)C3)CC2)c1 (stereo not given) -0.35%
O=C(CSc1nnc(Cc2cccs2)n1Cc1ccco1)Nc1ccc(Br)cc1 -1.48%
CCc1ccc(C2=NN(c3ccc(S(N)(=O)=O)cc3)C(c3ccc(F)cc3)C2)cc1 (stereo not given) -1.79%
CCCCCc1cc(=O)oc2c(C(CCN3CCCC(C)C3)c3ccc(N(C)C)cc3)c(OC)cc(OC)c12 (stereo not given) -1.98%
